# Records with an inconclusive call do not appear. Where a call stands in place of a potency, no number is given. Unmarked numbers belong to inactive results. Activity calls are given as the source filed them. Calls follow the shape of the full dose curve. Peptide text beside a SMILES is read from it. * marks the point of attachment. Cbz = O=C(OCc1ccccc1)*; CH2Cl = ClC*
# Test: Confirmatory qHTS for VERO E6 Cytotoxicity Assay: Counterscreen for SARS-CoV-2 CPE Assay (AID 1508605); also: nearly all actives have a fitted effect of over 60% in size
# Conditions: cell viability luminescence; series mostly up to 20 µM
# Potency is read from the fitted curve at half-maximal effect.
SMILES,Potency,"activity change, negative = cytotoxic"
CCN(CC)CCCS(=O)(=O)N[C@H](CCc1ccccc1)c1nc(Cc2ccc(Br)cc2)no1,inactive,–
C/C1=C\CCC2=CC(OC2=O)C(C)(C)/C=C/C1=O (stereo not given),inactive,–
Fc1ccc2c(CCNCc3cccc(OCC(F)(F)C(F)F)c3)c[nH]c2c1,inactive,–
O=C1Nc2nc(-c3c(O)cccc3OCC3CC3)cc([C@@H]3CCCNC3)c2CO1,inactive,–
CN(C)CCN(Cc1ccc(-c2ccc(CNCCc3ccccc3)cc2)cc1)C(=O)CCC1CCCC1,3.98 µM (active),–
Cn1cc(-c2ccc(-c3cncc(Cl)c3N3CCC4(CCNC4=O)CC3)cc2)cn1,inactive,–
Cc1cc(C)c(CNC(=O)c2cc(-c3ccc(N4CCN(C)CC4)nc3)cc3c2c(C)cn3C(C)C)c(=O)[nH]1,inactive,–
C[C@@H]1O[C@@H](O[C@@H]2[C@@H](O)[C@H](O[C@@H]3[C@@H](O)[C@@H](O)[C@H](O[C@H]4[C@H](OC(=O)[C@]56CCC(C)(C)C[C@H]5C5=CCC7[C@@]8(C)C[C@H](O)[C@H](O[C@@H]9O[C@@H](C)[C@H](O)[C@@H](O)[C@H]9O)[C@@](C)(CO)C8CC[C@@]7(C)[C@]5(C)C[C@H]6O)O[C@H](C)[C@H](O)[C@@H]4O)O[C@H]3C)OC[C@H]2O)[C@H](O)[C@H](O)[C@H]1O (stereo not given in full),1.91 µM (active),–
CNC(=O)c1ccc2c(C(=Nc3cccc(CN(C)C)c3)c3ccccc3)c(O)[nH]c2c1,inactive,–
CCC(CC)COC(=O)[C@H](C)N[P@](=O)(OC[C@H]1O[C@@](C#N)(c2ccc3c(N)ncnn23)[C@H](O)[C@@H]1O)Oc1ccccc1,inactive,–
O=C1NC(=O)/C(=C\c2ccc(-c3ccc(F)cc3)o2)S1,inactive,–
CCCC[C@@H](C=O)NC(=O)[C@H](CC(C)C)NC(=O)OCc1ccccc1,inactive,–
CC1OC2OC3C(OCC(O)C3O)OC(=O)C34CCC(C)(C)CC3C3=CCC5C6(C)CC(O)C(OC7OC(CO)C(O)C(O)C7OC7OCC(OC(=O)CC(C)(O)CC(=O)OC1C(OC1OCC(O)C(O)C1O)C2O)C(O)C7O)C(C)(CO)C6CCC5(C)C3(C)CC4O (stereo not given),1.56 µM (active),–
COCCNCc1ccc(-c2cc3nccc(Oc4ccc(NC(=O)C5(C(=O)Nc6ccc(F)cc6)CC5)cc4F)c3s2)nc1,5.01 µM (active),–
CC(C)C[C@H](NC(=O)CNC(=O)OCc1ccccc1)C(=O)N[C@@H](Cc1ccccc1)C(=O)CCl (Cbz-Gly-Leu-Phe-CH2Cl),inactive,–
C[C@H](NC(=O)[C@H](Cc1ccccc1)NC(=O)OCc1ccccc1)C(=O)CF,inactive,–
CN1CCN(c2ccc(C(=O)Nc3n[nH]c4ccc(Cc5cc(F)cc(F)c5)cc34)c(NC3CCOCC3)c2)CC1,3.55 µM (active),–
c1ccc2c(-c3cnn4cc(-c5ccc(OCCN6CCOCC6)cc5)cnc34)ccnc2c1,inactive,–
CC#C[C@@H](CC(=O)O)c1ccc(OCc2cccc(-c3ccc(C(F)(F)F)cc3)c2)cc1,inactive,–
Cc1ncc(NC(=O)c2ccc(CN3CCN(C)CC3)c(C(F)(F)F)c2)cc1Nc1nccc(-c2cccnc2)n1,inactive,–

SMILES,Potency,"activity change, negative = cytotoxic"
CNCc1ccc(-c2cc(-c3nc(-c4ccc(S(=O)(=O)C(C)C)cc4)cnc3N)on2)cc1,11.2 µM (active),–
CC1CCN(C(c2ccc(F)cc2)c2ccc(C(C)C(=O)O)cc2-c2ccc(C(F)(F)F)cc2)CC1 (stereo not given),11.2 µM (active),–
O=C(NCc1ccccc1)[C@H](Cc1ccccc1)NC(=O)[C@H]1O[C@@H]1C(=O)NCCc1ccc(O)cc1,inactive,–
Cc1nc(C)c(CN2CCN(C(c3ccc(F)cc3)c3ccc(F)cc3)CC2)nc1C,inactive,–
c1ccc(-c2ccc(CNc3nc(-c4ccccn4)nnc3-c3ccccc3)cc2)cc1,0.501 µM (active),–
COc1cc2nc(N3CCCCC3)nc(NC3CCN(C)CC3)c2cc1OC,10 µM (active),–
Cc1ccc(NCCN(C)CCNc2ccnc3cc(Cl)ccc23)c2c(=O)c3ccccc3sc12,inactive,–
CC[C@H](NC(=O)[C@H](CS(=O)(=O)CC1CC1)N[C@@H](c1ccc(F)cc1)C(F)(F)F)C(=O)C(=O)NC1CC1,inactive,–
CC1=CC2OC3CC(O)[C@@](C)(C34CO4)[C@@]2(C)C(O)C1=O (stereo not given in full),3.55 µM (active),–
Nc1nc(OC(c2ccc(-c3cccc(F)c3)cc2)C(F)(F)F)cc(-c2ccc(C[C@H](N)C(=O)O)cc2)n1 (stereo not given in full),inactive,–
O=C1c2ccccc2-c2nc3nnnn3nc21 (tested in a mixture with another compound),1.12 µM (active),–
C/C(=N\NC(=O)c1cccc(S(=O)(=O)N2CCOCC2)c1)c1cc(Cl)ccc1O,1 µM (active),–
CCCCCCCCC(=O)N[C@H](CN1CCCC1)[C@H](O)c1ccc2c(c1)OCCO2,inactive,–
Cc1cc2cc(Oc3ccnc(Nc4cccc(CS(=O)(=O)NCCN(C)C)c4)n3)ccc2[nH]1,11.2 µM (active),–
Cc1cccc(/C=N/Nc2cc(N3CCOCC3)nc(OCCc3ccccn3)n2)c1,–,-20.4% [at 1.7 µM]
CONC(=O)Nc1ccc(-c2sc3c(c2CN(C)Cc2ccccc2)c(=O)n(-c2ccccc2)c(=O)n3Cc2c(F)cccc2F)cc1,inactive,–
CCCN1CCN(c2ccc(C(=O)NC3(C(=O)NCC#N)CCCCC3)cc2)CC1,inactive,–
CCCCNc1ncc2c(-c3ccc(CN4CCN(C)CC4)cc3)cn(C3CCC(O)CC3)c2n1 (stereo not given),3.16 µM (active),–
Nc1nc(Nc2ccc3c(c2)CC[C@@H](N2CCCC2)CC3)nn1-c1cc2c(nn1)-c1ccccc1CCC2,10 µM (active),–
C=CC(=O)N[C@H]1CCOC[C@H]1Nc1ncc2cc(-c3c(Cl)c(OC)cc(OC)c3Cl)ccc2n1,inactive,–

# Reference: PubChem BioAssay (NCATS)
